How the values were obtained:
Experiment in all cases: DAPPL (digital affinity profiling via proximity ligation, sequencing); 10 mM Tris-HCl pH 7.5, 50 mM NaCl, 1 mM DTT, 4% glycerol, room temperature, 30 min; GST-TFs on glutathione beads, 16-mer random dsDNA library, 0.1% formaldehyde crosslink after washing; high values mean tight binding
FLI1 = biological target: T1, FLI1 (Homo sapiens, UniProt Q01543 1-452); details: protein: recombinant; tags: N-terminal GST; dsDNA, one strand shown
T1 sequence: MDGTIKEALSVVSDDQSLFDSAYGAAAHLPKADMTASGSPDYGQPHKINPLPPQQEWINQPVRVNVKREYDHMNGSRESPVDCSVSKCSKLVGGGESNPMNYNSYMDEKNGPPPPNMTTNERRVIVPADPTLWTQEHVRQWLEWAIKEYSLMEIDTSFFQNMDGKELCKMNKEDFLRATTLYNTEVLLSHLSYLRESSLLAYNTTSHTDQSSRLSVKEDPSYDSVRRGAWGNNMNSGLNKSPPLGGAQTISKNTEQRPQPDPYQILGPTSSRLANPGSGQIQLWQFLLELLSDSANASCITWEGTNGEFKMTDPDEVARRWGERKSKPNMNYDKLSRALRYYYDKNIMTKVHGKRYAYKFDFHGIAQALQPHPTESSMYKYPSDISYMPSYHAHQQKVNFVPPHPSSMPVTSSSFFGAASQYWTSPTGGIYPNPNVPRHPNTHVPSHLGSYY
Procedure, shortened: (§1)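 Human transcription factors carrying a GST fusion were produced in yeast, bound to glutathione beads, tagged with DNA barcodes and pooled together with a tag-only sample. Each pool was held with 200 nmole of a random double-stranded 16-mer DNA library in Tris/NaCl/DTT/glycerol buffer for 30 min at room temperature, then washed, crosslinked in 0.1% formaldehyde, proximity-ligated with BsaI/T4 ligase (1 h, 37 °C), PCR-amplified and sequenced on an Illumina NextSeq500. Binding signal is the read frequency of each hexamer for a given factor divided by its frequency in the tag-only sample.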

ELK1 = biological target: T2, ELK1 (Homo sapiens, UniProt P19419 1-428); details: protein: recombinant; tags: N-terminal GST; dsDNA, one strand shown
T2 sequence: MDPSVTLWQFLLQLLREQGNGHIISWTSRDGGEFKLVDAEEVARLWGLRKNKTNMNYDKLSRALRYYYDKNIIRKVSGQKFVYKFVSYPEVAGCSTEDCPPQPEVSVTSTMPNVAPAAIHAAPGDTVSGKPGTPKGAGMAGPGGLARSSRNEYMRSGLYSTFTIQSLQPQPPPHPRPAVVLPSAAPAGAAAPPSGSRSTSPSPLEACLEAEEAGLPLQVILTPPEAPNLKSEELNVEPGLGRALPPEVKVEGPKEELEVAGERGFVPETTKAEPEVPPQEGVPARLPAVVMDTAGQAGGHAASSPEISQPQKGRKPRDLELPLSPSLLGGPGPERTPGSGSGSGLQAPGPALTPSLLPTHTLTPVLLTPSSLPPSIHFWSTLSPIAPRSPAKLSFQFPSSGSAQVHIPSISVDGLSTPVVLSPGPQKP
Procedure, shortened: as §1

GABPA = biological target: T3, GABPA (Homo sapiens, UniProt Q06546 1-454); details: protein: recombinant; tags: N-terminal GST; dsDNA, one strand shown
T3 sequence: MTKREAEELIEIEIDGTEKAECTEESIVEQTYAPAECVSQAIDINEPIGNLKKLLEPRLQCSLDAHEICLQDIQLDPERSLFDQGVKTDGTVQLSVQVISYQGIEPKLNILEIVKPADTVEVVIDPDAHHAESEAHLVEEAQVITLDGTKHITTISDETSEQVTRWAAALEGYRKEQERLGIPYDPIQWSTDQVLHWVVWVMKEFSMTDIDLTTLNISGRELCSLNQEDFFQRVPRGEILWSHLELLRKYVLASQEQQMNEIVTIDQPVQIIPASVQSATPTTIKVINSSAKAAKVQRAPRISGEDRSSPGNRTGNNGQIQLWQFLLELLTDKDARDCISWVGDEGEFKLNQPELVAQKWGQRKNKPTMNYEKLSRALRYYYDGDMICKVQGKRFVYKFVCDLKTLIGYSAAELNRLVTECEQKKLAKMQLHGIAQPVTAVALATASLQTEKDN
Procedure, shortened: as §1

ERG = biological target: T4, ERG (Homo sapiens, UniProt P11308 1-479); details: protein: recombinant; tags: N-terminal GST; dsDNA, one strand shown
T4 sequence: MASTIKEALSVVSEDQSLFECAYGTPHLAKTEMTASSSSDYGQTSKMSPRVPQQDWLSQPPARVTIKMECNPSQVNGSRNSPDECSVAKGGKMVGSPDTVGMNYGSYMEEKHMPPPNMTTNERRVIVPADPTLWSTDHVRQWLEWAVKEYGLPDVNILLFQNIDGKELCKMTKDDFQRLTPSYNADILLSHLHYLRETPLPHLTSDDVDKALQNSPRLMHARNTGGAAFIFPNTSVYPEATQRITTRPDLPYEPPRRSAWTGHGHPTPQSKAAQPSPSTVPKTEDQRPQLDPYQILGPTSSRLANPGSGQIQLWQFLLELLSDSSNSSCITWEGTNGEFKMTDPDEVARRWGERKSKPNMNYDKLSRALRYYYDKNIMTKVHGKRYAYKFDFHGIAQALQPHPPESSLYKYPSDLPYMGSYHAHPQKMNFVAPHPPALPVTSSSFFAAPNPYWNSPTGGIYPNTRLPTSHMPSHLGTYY
Procedure, shortened: as §1

ELF1 = ELF1 (Homo sapiens, UniProt P32519 1-619); details: protein: recombinant; tags: N-terminal GST; dsDNA, one strand shown
Procedure, shortened: as §1

EHF = biological target: T5, EHF (Homo sapiens, UniProt Q9NZC4 1-300); details: protein: recombinant; tags: N-terminal GST; dsDNA, one strand shown
T5 sequence: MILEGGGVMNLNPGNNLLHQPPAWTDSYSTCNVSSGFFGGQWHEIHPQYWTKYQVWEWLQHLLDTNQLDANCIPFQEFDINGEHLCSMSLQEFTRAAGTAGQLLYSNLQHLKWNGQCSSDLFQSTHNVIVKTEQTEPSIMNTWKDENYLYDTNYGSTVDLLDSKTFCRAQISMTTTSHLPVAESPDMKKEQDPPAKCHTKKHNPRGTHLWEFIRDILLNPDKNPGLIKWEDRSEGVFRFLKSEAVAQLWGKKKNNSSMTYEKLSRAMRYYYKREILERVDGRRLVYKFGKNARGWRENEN
Procedure, shortened: as §1

SPI1 = SPI1 (Homo sapiens, UniProt P17947 1-270); details: protein: recombinant; tags: N-terminal GST; dsDNA, one strand shown
Procedure, shortened: as §1

SPIB = SPIB (Homo sapiens, UniProt Q01892 1-262); details: protein: recombinant; tags: N-terminal GST; dsDNA, one strand shown
Procedure, shortened: as §1

ELK3 = biological target: T6, ELK3 (Homo sapiens, UniProt P41970 1-407); details: protein: recombinant; tags: N-terminal GST; dsDNA, one strand shown
T6 sequence: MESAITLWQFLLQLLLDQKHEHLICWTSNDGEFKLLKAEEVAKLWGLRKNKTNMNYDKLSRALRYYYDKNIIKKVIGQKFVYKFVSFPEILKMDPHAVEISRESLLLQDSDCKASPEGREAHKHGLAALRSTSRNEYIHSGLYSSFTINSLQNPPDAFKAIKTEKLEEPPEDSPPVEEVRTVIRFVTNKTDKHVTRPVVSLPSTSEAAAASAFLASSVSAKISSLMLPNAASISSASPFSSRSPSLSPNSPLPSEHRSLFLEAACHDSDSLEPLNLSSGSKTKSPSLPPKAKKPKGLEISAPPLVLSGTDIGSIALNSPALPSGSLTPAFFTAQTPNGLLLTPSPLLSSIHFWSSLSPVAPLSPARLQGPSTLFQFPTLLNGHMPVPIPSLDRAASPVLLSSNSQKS
Procedure, shortened: as §1

FEV = biological target: T7, FEV (Homo sapiens, UniProt Q99581 1-238); details: protein: recombinant; tags: N-terminal GST; dsDNA, one strand shown
T7 sequence: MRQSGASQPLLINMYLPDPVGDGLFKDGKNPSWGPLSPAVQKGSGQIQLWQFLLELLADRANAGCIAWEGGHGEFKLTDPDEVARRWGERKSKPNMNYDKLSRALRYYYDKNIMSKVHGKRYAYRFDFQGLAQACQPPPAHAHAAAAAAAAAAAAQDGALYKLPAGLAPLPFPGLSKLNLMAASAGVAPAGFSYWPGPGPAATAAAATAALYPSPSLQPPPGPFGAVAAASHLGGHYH
Procedure, shortened: as §1

ETV5 = ETV5 (Homo sapiens, UniProt P41161 1-510); details: protein: recombinant; tags: N-terminal GST; dsDNA, one strand shown
Procedure, shortened: as §1

HSF1 = HSF1 (Homo sapiens, UniProt Q00613 1-529); details: protein: recombinant; tags: N-terminal GST; chain copies: 3; dsDNA, one strand shown
Procedure, shortened: as §1

SPIC = biological target: T8, SPIC (Homo sapiens, UniProt Q8N5J4 1-248); details: protein: recombinant; tags: N-terminal GST; dsDNA, one strand shown
T8 sequence: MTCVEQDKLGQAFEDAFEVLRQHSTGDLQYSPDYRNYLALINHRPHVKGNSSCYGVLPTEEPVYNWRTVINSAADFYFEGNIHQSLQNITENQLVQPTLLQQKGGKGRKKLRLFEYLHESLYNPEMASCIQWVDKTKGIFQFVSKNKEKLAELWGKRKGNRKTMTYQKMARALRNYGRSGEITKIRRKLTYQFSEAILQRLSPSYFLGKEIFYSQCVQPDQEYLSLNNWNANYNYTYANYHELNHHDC
Procedure, shortened: as §1

ELF4 = ELF4 (Homo sapiens, UniProt Q99607 1-663); details: protein: recombinant; tags: N-terminal GST; dsDNA, one strand shown
Procedure, shortened: as §1

ELK4 = biological target: T9, ELK4 (Homo sapiens, UniProt P28324-2 1-405); details: protein: recombinant; tags: N-terminal GST; dsDNA, one strand shown
T9 sequence: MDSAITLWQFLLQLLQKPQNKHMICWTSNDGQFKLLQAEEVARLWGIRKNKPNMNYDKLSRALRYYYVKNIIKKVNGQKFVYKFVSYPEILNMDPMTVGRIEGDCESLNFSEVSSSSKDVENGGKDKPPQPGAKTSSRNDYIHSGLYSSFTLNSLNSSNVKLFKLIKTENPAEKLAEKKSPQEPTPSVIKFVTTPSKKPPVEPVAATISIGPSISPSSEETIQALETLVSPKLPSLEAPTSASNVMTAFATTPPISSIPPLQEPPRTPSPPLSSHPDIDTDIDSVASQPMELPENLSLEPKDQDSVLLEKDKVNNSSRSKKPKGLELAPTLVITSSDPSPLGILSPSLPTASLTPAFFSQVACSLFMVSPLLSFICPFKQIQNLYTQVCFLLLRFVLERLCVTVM
Procedure, shortened: as §1

ETV2 = biological target: T10, ETV2 (Homo sapiens, UniProt O00321 1-342); details: protein: recombinant; tags: N-terminal GST; dsDNA, one strand shown
T10 sequence: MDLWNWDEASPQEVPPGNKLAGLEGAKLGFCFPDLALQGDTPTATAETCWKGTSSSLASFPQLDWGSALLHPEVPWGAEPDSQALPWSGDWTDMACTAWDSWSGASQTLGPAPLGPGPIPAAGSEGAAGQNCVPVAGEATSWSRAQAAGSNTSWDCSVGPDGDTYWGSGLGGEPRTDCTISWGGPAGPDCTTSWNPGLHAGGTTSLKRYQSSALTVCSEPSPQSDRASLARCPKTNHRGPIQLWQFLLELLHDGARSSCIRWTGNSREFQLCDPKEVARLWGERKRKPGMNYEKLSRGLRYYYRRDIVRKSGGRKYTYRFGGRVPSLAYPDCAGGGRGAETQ
Procedure, shortened: as §1

ELF3 = biological target: T11, ELF3 (Homo sapiens, UniProt P78545 1-371); details: protein: recombinant; tags: N-terminal GST; dsDNA, one strand shown
T11 sequence: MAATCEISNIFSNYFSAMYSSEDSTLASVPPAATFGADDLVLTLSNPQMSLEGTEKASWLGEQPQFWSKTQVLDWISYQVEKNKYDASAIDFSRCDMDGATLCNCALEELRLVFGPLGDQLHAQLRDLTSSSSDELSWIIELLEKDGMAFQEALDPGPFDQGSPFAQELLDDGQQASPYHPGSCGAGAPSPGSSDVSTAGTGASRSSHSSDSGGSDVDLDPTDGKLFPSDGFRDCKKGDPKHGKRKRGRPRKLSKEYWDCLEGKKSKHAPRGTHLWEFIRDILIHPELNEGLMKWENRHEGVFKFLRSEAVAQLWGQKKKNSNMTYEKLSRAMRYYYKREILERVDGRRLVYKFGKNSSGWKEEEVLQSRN
Procedure, shortened: as §1

CRX = CRX (Homo sapiens, UniProt O43186 1-299); details: protein: recombinant; tags: N-terminal GST; dsDNA, one strand shown
Procedure, shortened: as §1

ETV1 = ETV1 (Homo sapiens, UniProt P50549 1-477); details: protein: recombinant; tags: N-terminal GST; dsDNA, one strand shown
Procedure, shortened: as §1

Chain of CRX (O43186 whole entry): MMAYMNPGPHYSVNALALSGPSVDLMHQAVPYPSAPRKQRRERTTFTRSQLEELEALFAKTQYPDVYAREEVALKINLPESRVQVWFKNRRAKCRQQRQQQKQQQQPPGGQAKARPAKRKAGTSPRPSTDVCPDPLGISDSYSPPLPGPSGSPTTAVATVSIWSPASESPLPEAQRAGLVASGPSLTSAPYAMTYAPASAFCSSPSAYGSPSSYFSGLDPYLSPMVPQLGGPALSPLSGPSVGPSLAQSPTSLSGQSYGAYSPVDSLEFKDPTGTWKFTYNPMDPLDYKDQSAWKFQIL
Chain of HSF1 (Q00613 whole entry): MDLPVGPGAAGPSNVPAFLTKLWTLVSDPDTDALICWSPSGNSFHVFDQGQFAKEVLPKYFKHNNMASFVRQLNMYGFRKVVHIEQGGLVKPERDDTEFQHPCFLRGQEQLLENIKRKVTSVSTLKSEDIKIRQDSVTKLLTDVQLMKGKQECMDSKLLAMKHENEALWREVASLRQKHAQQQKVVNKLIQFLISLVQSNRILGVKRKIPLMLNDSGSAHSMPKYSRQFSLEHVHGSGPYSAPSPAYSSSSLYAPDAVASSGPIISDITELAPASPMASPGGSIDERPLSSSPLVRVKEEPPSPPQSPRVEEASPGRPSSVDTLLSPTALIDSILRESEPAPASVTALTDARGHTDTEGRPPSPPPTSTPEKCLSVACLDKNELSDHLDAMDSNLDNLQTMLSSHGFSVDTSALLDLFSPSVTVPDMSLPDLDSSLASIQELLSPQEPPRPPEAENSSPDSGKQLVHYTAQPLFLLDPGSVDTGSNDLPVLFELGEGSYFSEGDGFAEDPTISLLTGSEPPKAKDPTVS
Chain of ETV1 (P50549 whole entry): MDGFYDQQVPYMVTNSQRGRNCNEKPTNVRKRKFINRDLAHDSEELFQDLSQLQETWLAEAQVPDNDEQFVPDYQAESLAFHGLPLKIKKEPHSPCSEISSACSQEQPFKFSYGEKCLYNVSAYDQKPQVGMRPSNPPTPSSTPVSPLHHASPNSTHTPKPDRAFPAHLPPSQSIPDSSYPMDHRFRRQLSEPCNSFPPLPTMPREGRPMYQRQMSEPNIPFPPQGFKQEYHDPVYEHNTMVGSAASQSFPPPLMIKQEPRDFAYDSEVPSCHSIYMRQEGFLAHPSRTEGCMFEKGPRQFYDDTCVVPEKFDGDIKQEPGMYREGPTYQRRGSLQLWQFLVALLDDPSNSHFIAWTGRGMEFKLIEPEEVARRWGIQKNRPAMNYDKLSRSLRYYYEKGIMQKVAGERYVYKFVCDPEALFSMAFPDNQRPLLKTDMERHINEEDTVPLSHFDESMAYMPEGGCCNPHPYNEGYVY
Chain of SPIB (Q01892 whole entry): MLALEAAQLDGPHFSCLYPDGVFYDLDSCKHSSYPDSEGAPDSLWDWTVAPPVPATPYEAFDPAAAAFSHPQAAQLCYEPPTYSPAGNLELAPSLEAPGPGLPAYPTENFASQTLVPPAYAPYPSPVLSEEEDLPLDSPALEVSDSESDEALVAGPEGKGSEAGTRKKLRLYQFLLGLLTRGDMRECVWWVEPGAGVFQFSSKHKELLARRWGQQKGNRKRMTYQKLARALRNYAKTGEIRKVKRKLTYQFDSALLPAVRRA
Chain of ELF4 (Q99607 whole entry): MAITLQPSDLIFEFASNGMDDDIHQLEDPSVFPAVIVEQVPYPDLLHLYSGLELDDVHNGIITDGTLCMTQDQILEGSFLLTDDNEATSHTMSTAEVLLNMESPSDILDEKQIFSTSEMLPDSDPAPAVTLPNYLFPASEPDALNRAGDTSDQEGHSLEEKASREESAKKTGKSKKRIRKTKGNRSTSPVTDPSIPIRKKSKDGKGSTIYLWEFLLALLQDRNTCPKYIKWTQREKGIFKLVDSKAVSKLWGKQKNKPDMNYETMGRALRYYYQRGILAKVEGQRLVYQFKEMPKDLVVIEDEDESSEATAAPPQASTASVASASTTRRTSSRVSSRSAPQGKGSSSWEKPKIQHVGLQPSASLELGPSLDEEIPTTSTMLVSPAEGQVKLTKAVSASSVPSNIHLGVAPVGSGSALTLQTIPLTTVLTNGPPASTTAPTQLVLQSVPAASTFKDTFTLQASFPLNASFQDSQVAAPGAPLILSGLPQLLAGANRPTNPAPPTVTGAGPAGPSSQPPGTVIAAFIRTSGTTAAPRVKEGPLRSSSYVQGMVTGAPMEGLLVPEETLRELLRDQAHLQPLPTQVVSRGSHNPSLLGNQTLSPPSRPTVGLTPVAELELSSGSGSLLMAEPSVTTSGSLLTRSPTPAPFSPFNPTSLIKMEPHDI
Chain of ELF1 (P32519 whole entry): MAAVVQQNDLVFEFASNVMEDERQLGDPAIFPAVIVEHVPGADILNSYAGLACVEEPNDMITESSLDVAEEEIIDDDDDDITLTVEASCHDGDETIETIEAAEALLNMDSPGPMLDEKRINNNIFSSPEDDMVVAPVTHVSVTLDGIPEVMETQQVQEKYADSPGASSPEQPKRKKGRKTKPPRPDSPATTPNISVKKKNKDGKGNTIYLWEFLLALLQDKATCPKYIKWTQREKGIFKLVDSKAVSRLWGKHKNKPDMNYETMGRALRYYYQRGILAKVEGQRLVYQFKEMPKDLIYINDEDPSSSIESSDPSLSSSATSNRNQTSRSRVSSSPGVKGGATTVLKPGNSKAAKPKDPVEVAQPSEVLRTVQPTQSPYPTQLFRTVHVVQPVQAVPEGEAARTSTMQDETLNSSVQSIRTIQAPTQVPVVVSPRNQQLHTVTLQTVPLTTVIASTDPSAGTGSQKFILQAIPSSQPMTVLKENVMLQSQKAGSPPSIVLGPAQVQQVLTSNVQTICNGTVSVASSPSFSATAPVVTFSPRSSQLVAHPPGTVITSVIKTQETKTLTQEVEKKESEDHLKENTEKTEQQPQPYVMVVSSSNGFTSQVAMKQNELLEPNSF
Chain of ETV5 (P41161 whole entry): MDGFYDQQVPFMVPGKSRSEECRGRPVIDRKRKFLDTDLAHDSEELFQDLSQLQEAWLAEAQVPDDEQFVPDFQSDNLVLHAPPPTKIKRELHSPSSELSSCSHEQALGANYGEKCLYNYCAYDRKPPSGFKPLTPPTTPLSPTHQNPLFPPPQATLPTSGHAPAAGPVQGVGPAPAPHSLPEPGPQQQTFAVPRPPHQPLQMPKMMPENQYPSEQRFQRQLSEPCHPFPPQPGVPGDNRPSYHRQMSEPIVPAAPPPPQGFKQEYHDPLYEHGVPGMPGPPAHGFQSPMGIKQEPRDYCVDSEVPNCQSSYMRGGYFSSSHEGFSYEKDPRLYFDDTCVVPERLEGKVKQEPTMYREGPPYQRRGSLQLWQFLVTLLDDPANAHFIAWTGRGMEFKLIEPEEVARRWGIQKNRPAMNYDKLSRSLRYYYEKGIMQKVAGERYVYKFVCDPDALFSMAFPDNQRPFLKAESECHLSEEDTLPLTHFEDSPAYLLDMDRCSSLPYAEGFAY

## TCCGCC
FLI1
  binding signal: 1.57 fold enrichment (6-mer frequency, TF over GST control)
ELK1
  binding signal: 1.61 fold enrichment (6-mer frequency, TF over GST control)
GABPA
  binding signal: 1.53 fold enrichment (6-mer frequency, TF over GST control)
ERG
  binding signal: 1.69 fold enrichment (6-mer frequency, TF over GST control)
ELF1
  binding signal: 1.7 fold enrichment (6-mer frequency, TF over GST control)
EHF
  binding signal: 1.73 fold enrichment (6-mer frequency, TF over GST control)
SPI1
  binding signal: 1.48 fold enrichment (6-mer frequency, TF over GST control)
SPIB
  binding signal: 1.54 fold enrichment (6-mer frequency, TF over GST control)
ELK3
  binding signal: 1.86 fold enrichment (6-mer frequency, TF over GST control)
FEV
  binding signal: 1.88 fold enrichment (6-mer frequency, TF over GST control)
ETV5
  binding signal: 1.69 fold enrichment (6-mer frequency, TF over GST control)
HSF1
  binding signal: 1.04 fold enrichment (6-mer frequency, TF over GST control)
SPIC
  binding signal: 1.69 fold enrichment (6-mer frequency, TF over GST control)
ELF4
  binding signal: 1.55 fold enrichment (6-mer frequency, TF over GST control)
ELK4
  binding signal: 1.45 fold enrichment (6-mer frequency, TF over GST control)
ETV2
  binding signal: 1.48 fold enrichment (6-mer frequency, TF over GST control)
ELF3
  binding signal: 1.6 fold enrichment (6-mer frequency, TF over GST control)
CRX
  binding signal: 1.05 fold enrichment (6-mer frequency, TF over GST control)
ETV1
  binding signal: 1.59 fold enrichment (6-mer frequency, TF over GST control)

From paper PMC7862700, “An all-to-all approach to the identification of sequence-specific readers for epigenetic DNA modifications on cytosine”
